TWEAK Fn14 block – inhibitors of TWEAK-Fn14 signaling, primary screen, luciferase reporter cells, uHTS. inhibition, % at 10 µM. hit rate 2% among 360,000. TWEAK-stimulated Fn14 reporter cells, luciferase luminescence, 8 h; in the data active = inhibition above about 50%
LGR2 inh – inhibitors of bursicon-induced LGR2 CRE-luciferase signal, primary screen, cell-based, HEK293, CRE-luciferase reporter, bursicon stimulation | hit rate 0.35% among 380,000 | inhibition, % at 9.99 µM | bursicon-stimulated, 4 h | Drosophila bursicon receptor LGR2 (rickets);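 active = drop in luminescence signal, shown as inhibition above about 50% in the replicate tests, limit read from the data, passing the limit was not always enough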;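 also: agonist challenge used bursicon conditioned medium at about half maximal strength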
CF NFkB block – inhibitors of PAF-induced NF-kB signaling, primary screen, cell-based, GFP fluorescence, uHTS. KKLEB NF-kB-GFP reporter, GFP fluorescence overnight. inhibition, % at 5 µM. hit rate 0.86% among 360,000. AID 588850, 2011;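 active = at least 50% inhibition at 5 µM, scaled per plate between neutral and stimulator controls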;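 also: PAF is a Pseudomonas aeruginosa culture filtrate used as stimulus; plate controls were PAF-stimulated DMSO wells for no effect and unstimulated DMSO wells for full effect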
KKLEB cytotox – cytotoxicity in KKLEB CF airway cells, primary screen, cytotoxicity control for CF NF-kB inhibitor project, cell-based, uHTS, fluorescence assay plates; activity change (cytotoxicity), % at 5 µM; hit rate 0.36% among 360,000; AID 602141, 2011; KKLEB CF airway cells viability, ATPlite luminescence, overnight; hits give low values; cells stimulated with P. aeruginosa culture filtrate;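 active = corrected activity change at or below -50% at 5 µM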
TROY NFkB inh – inhibitors of TROY-driven NF-kB signaling, primary screen, Q293 LMP1-TROYcd cells, NF-kB luciferase, uHTS | inhibition, % at 10 µM | hit rate 0.98% among 360,000 | Q293 LMP1-TROYcd NF-kB luciferase reporter, 4 h | AID 1347056, 2019;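 active = compounds whose plate-normalised and pattern-corrected inhibition of the luciferase reporter signal at the single screening dose is 50% or more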
EWS-Fli inh – EWS/Fli-driven NR0B1 reporter inhibitors, primary screen, A673 cells, NR0B1 luciferase, luminescence, MLPCN library; hit rate 0.67% among 350,000; viability-normalised; inhibition, % at 12.6 µM;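 active = mean inhibition of at least 50% after viability correction, with every replicate also passing that limit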;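 also: firefly luciferase signal divided by Alamar Blue viability fluorescence both relative to DMSO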
An asterisk follows results filed as active; ? = inconclusive; nt = no result given. Shown are actives, neighbours in structure and some others; about 2.6% of the full set was active somewhere.

SMILES | TWEAK Fn14 block | LGR2 inh | CF NFkB block | KKLEB cytotox | TROY NFkB inh | EWS-Fli inh
CCOC(=O)N1CCN(c2ncnc3c2cnn3-c2ccc(Cl)cc2)CC1 | nt | 1 | nt | nt | nt | 1
O=C1C=CC2(C=C1)O[C@H](Cc1ccccc1)[C@@H](Cc1ccccc1)O2 | 107* | 98* | 96* | -98* | 87* | 49
O=C(Cc1ccccn1)N[C@@H]1CC[C@@H](CCNC(=O)c2cc(Cl)cc(Cl)c2)O[C@H]1CO | nt | 2 | nt | nt | nt | 0
C[C@@H]1CCCCO[C@@H](CN(C)CC2CCCCC2)[C@@H](C)CN([C@H](C)CO)C(=O)c2cc(NC(=O)CCCCCC(=O)Nc3ccccc3N)ccc2O1 | nt | -4 | nt | nt | nt | -14
Cc1ccc(S(=O)(=O)N2C(c3ccc(Cl)c(Cl)c3)CC=C(C(=O)O)C2c2ccc(Cl)cc2)cc1 (stereo not given) | nt | 10 | nt | nt | nt | 6
O=C(NCc1ccc2c(c1)OCO2)[C@H]1[C@H](CO)[C@H]2Cn3c(cccc3=O)[C@@H]1N2Cc1cccnc1 | nt | 3 | nt | nt | nt | -1
Cc1ccc(NC(=O)c2cc3c(s2)CCCC3)cc1S(=O)(=O)Nc1ccccc1Cl | 78* | 20 | 13 | -8 | 46 | nt
O=C(NC1CCCCCC1)c1cc2ccccc2oc1=O | 54* | 17 | 2 | -6 | 5 | 29
Cc1cc(C(=O)COC(=O)c2ccc3c(c2)OCO3)c(C)n1Cc1cccs1 | 21 | nt | -1 | 1 | -6 | nt
O=C(c1n[nH]c(=O)c2ccccc12)N1CCN(Cc2ccc3c(c2)OCO3)CC1 | 2 | -12 | 6 | 4 | 6 | 6
COCC(=O)N1[C@H](CO)[C@@H](c2ccccc2)[C@@H]1CN(C)C(=O)c1ccncc1 | nt | 5 | nt | nt | nt | 20
O=C1CCC(=O)N1c1ccc(-c2nc3ccccc3s2)cc1 | 90* | -10 | -12 | -14 | 83* | -7
CC1(C(=O)NCC2CCOCC2)Cc2c(-c3cccc(C(F)(F)F)c3)ccnc2O1 (stereo not given) | 4 | 6 | 16 | -25 | 11 | 52*
CC(=O)Nc1ccc(C(=O)OCc2ccc(Cl)c(Cl)c2)cc1 | 94* | -4 | -14 | 1 | 86* | nt
COc1ccc2c3c(n(C)c2c1)[C@@H](CO)N(C(=O)C1CC1)CC31CCN(C(=O)Nc2cccc(F)c2)CC1 | nt | 13 | nt | nt | nt | 10
O=C(C[C@H]1C[C@H]2c3cc(NC(=O)c4cccnc4)ccc3O[C@H]2[C@@H](CO)O1)NCc1ccncc1 | nt | 0 | nt | nt | nt | 8
CN(C)c1ncc(S(=O)(=O)c2ccc(Cl)cc2)c(-c2ccccc2)n1 | 4 | nt | 13 | -8 | 1 | nt
Clc1cccc(CN2CCc3c([nH]c4ccccc34)C2)c1 | 13 | 6 | -10 | -26 | 2 | 25
COc1cccc2sc(Nc3nc(-c4ccccn4)cs3)nc12 | 104* | nt | -76 | 14 | -22 | nt
CCc1c(OC(C)=O)c2ccccc2n(C)c1=O | 11 | nt | 8 | -6 | -38 | 3
Cc1ccc(-c2csc(NC(=O)C3=NN(c4ccccc4)C(=O)CC3)n2)cc1 | 55* | 7 | -12 | -15 | 17 | 21
Cc1ccnc(SCc2ccc(C(=O)O)cc2)n1 | 108* | -9 | -3 | -1 | -12 | 3
O=C(Nc1nc2c(s1)CCCC2)c1cccs1 | 57* | nt | -2 | -7 | 2 | nt
CNC[C@H]1OCCCC[C@@H](C)Oc2ccc(NC(=O)Nc3ccc(OC)cc3)cc2C(=O)N([C@H](C)CO)C[C@H]1C | nt | 4 | nt | nt | nt | 2
Oc1c(CN2CCOCC2)cc(CN2CCOCC2)c(O)c1O | 52* | 21 | 19 | 10 | 5 | -6
SMILES | TWEAK Fn14 block | LGR2 inh | CF NFkB block | KKLEB cytotox | TROY NFkB inh | EWS-Fli inh
C/C(=N\NC(=O)C1CCCC1)c1ccc(Cl)c(Cl)c1 | -53 | -18 | 5 | -6 | -32 | -24
COc1ccccc1C#Cc1ccc2c(=O)c3ccccc3n(C)c2c1 | 45 | 1 | -5 | -7 | -9 | -10
C/C(=N\Nc1ncc(Cl)cc1Cl)c1ccccn1 | 92* | nt | 23 | -59* | 0 | nt
Cc1c(NC(=O)c2ccc(C(C)(C)C)cc2)cccc1[N+](=O)[O-] | -18 | -26 | 8 | -7 | -62 | -138
CC(=O)N1[C@@H]2c3ccc(C4=CCCCC4)c(=O)n3C[C@@H]2[C@@H](CO)[C@@H]1C(=O)Nc1ccccc1 | nt | -5 | nt | nt | nt | 0
CC/C=C\[C@H](O)[C@H](O)C1=C(C)C(=O)[C@]2(O1)C(=O)N[C@@](OC)(C(=O)c1ccccc1)C2O (stereo not given in full) | 69* | 26 | 26 | -9 | 46 | 2
Cc1ccc(N(C)S(=O)(=O)c2cccc(C(=O)OCC(=O)c3c(N)n(C)c(=O)n(C)c3=O)c2)cc1 | 38 | 23 | -5 | -18 | 52* | -3
CC(C)/C=C(/C(=O)c1ccc(Cl)cc1Cl)n1cncn1 | 61* | 26 | 31 | 0 | 1 | -6
CC(OC(=O)c1ccccc1Oc1ccccc1)C(=O)NC1CC1 (stereo not given) | 10 | 5 | -14 | 0 | 59* | 1
O=C(N/N=C/c1cn(-c2ccccc2)nc1-c1cc2ccccc2o1)c1cccnc1 | 85* | ? | 25 | -19 | 63* | 1
C[C@@H]1CCCCO[C@@H](CN(C)C(=O)CCC(F)(F)F)[C@@H](C)CN([C@@H](C)CO)C(=O)c2cc(NC(=O)Cc3ccccc3)ccc2O1 | nt | 17 | nt | nt | nt | -3
COc1cccc(-c2ccc([C@@H]3[C@H](CO)N4CCCCN(S(=O)(=O)c5cn(C)cn5)C[C@@H]34)cc2)c1 | nt | 0 | nt | nt | nt | -7
O=C(Nc1ccc2nc3n(c(=O)c2c1)CCCC3)c1cc([N+](=O)[O-])ccc1F | 89* | nt | 48 | -22 | 80* | nt
Cc1cc(/C=C2\SC(=O)N(C)C2=O)c(C)n1-c1ccc(O)cc1 | 87* | 42 | -17 | 4 | 18 | 17
COC(=O)[C@]12C[C@H](CC(=O)N3CCC(c4ccccc4)CC3)C(=O)N(Cc3ccccc3)C1=C[C@H](C1CCCC1)O[C@@H]2C | nt | 10 | nt | nt | nt | 1
CCn1cc(C(=O)NCc2ccc3c(c2)OCO3)c(=O)c2cc(F)c(N3CCN(C(=O)c4ccco4)CC3)cc21 | 54* | nt | -20 | 7 | 40 | nt
CC(=O)Nc1cccc(N(C)S(C)(=O)=O)c1 | 3 | nt | 12 | -15 | -11 | nt
Cc1cc(-n2c(C)cc(C(=O)CSc3nnnn3-c3ccc(Cl)cc3)c2C)no1 | -11 | nt | 51* | -68* | 18 | nt
COc1ccc(NC(=O)Nc2cccc(F)c2)c(OC)c1 | 0 | -14 | -1 | -2 | -70 | -33
O=C(O)C1CCC(=O)N1Cc1ccc(F)cc1 (stereo not given) | 50* | 1 | -3 | -6 | 7 | 1
CC(N)=Nc1ccc([N+](=O)[O-])cc1 | 12 | 11 | 15 | 1 | 10 | nt
